Compounds with a hit are over-represented: about 2.2% of the library has one in this group of screens.
HepG2 tox-1: counter-screen for TGF-b inhibitors: cytotoxicity in HepG2 cells; AID 588856; Potency, µM (highest dose often 46.1 µM), most hits filed as cytotoxic; 0.76% of 410,000 active; HepG2 CAGA-GFP viability, ATP luminescence, 18 h
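CellTiter-Glo luminescence gave cytotoxicity after 18 hours at 37 degrees C. The cells were HepG2 CAGA-GFP in 1% FBS DMEM, stimulated with 500 pg/mL TGF-beta after compound addition. %Activity was normalised to no-cell wells (complete cell-killing) and DMSO (no toxicity), and curves were fitted and classified.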
ATXN2 expr inh: ATXN2 expression inhibition | HEK-293 ATXN2-luciferase reporter, luminescence, 24 h | Potency, µM (top dose mostly 57 µM), actives largely listed as inhibitors | 0.72% of 360,000 active | AID 1745845; further: nearly all actives have a fitted effect of over 55% in size
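qHTS (up to 57 uM final) was run with 24 h compound exposure of reporter cells at 37 °C. Each well was multiplexed: SteadyGlo luminescence measured ATXN2-luciferase expression after a fluorogenic Gly-Phe-AFC viability readout (25 uM final).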
mIDH1 inhibitor: human IDH1 R132H inhibition; Potency, µM (titrated, usually from 76.6 µM), most hits filed as inhibitors; 0.093% of 390,000 active; IDH1-R132H enzyme, NADPH consumption, diaphorase/resazurin fluorescence; AID 602179; further: nearly all actives have a fitted effect of over 65% in size
Target sequence (O75874 whole entry R132H, stated change not applied): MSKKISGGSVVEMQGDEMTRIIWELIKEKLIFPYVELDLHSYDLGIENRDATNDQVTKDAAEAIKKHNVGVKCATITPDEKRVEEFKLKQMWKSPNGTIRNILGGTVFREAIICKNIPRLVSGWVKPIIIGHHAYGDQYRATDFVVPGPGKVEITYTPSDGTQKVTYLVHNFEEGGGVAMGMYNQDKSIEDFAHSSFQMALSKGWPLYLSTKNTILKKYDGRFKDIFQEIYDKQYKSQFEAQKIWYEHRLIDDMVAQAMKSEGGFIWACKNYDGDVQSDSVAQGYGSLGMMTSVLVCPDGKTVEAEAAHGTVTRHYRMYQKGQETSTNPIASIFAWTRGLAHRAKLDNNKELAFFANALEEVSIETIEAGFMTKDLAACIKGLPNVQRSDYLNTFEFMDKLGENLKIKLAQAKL
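IDH1-R132H (0.5 ug/mL) preincubated 30 min with compound, then NADPH (0.016 mM) and alpha-KG (2 mM) added; 80 min at RT, pH 7.5. Remaining NADPH coupled via diaphorase/resazurin to fluorescence (540/590 nm); concentration-response curves normalized to no-enzyme control.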
TGFb SMAD3 inh: inhibitors of TGF-b signaling; Potency, µM (highest dose often 46.1 µM), actives largely listed as inhibitors; AID 588855; HepG2 CAGA-GFP TGF-b/SMAD3 reporter, GFP fluorescence, 18 h; TGF-beta stimulated, 500 pg/mL final; 1.2% of 410,000 active; further: nearly all actives have a fitted effect of over 65% in size
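Cell-based qHTS in HEPG2 carrying a CAGA-GFP Smad reporter; compounds added before 500 pg/mL final TGF-beta, 18 h incubation at 37 degrees C, GFP fluorescence quantified per cell by imaging cytometry.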
ATXN viability: cell viability loss in ATXN counter-screen; S2 cells (HEK-293 line with an ATXN2-luciferase reporter) viability, CellTiter-Fluor protease fluorescence, 24 h; Potency, µM (top dose mostly 56.7 µM), most hits filed as cytotoxic; 0.49% of 400,000 active; AID 651635; further: nearly all actives have a fitted effect of over 40% in size
LDHA block: blocks human lactate dehydrogenase A | AID 1347041 | purified LDHA, NADH/diaphorase-resazurin fluorescence; stronger effect = lower value | P00338 | 0.15% of 480,000 active | activity change, % (values are at about 110 or 230 µM); in the data active means activity change below about -30%; inconclusive means mostly about -25% to -30%
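Enzyme activity of human lactate dehydrogenase 5 (2 nM; 0.06 mM NADH, 0.2 mM pyruvate, 5 min, RT) is measured via a resazurin/diaphorase fluorescence readout of residual NADH.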
TGFb CAGA inh: TGF-b pathway inhibition, cherry-pick retest. Potency, µM (top dose mostly 46.1 µM), hits mostly inhibitors. 63% of 1,600 active. shares compounds with TGFb SMAD3 inh. HepG2 CAGA-GFP TGF-b reporter, GFP fluorescence, 18 h; cells stimulated with TGF-beta, 500 pg/mL; further: nearly all actives have a fitted effect of over 65% in size
HepG2 tox-2: counter-screen for TGF-b inhibitors: cytotoxicity in HepG2 cells | shares compounds with TGFb SMAD3 inh | HepG2 CAGA-GFP viability, ATP luminescence, 18 h; cells stimulated with TGF-beta, 500 pg/mL | Potency, µM (doses to about 46.1 µM), actives largely listed as inhibitors | 27% of 1,600 active | AID 720535; further: nearly all actives have a fitted effect of over 70% in size
CCL64 TGFb inh: TGF-b inhibition, CCL64 orthogonal assay; shares compounds with TGFb SMAD3 inh; CCL64 CAGA-GFP reporter, TGF-b stimulated, GFP fluorescence, 18 h; Potency, µM (doses to about 46.1 µM), usual class: inhibitors; 41% of 1,600 active; AID 720536; further: nearly all actives have a fitted effect of over 65% in size
COP TGFb inh: validation of TGF-b inhibitors in HepG2 COP promoter reporter | 3% of 1,600 active | shares compounds with TGFb SMAD3 inh | Potency, µM (top dose mostly 46.1 µM), most hits filed as inhibitors | HepG2 COP-GFP TGF-b reporter, GFP fluorescence, 18 h; cells stimulated by added recombinant TGF-beta; further: nearly all actives have a fitted effect of over 70% in size
Hits are given with their value. Unless noted, the call rests on the fitted dose curve; in most records, active means well fitted curve in the direction sought with a large enough effect; inconclusive means small, poorly fitted or top-dose-only effect, or another doubt; inactive means no such curve, though single readings can be large; an effect the other way counts as inactive or inconclusive.

Results for CN(c1ccccc1)S(=O)(=O)c1ccc(NC(=O)c2nc(S(C)(=O)=O)ncc2Cl)cc1 ?
HepG2 tox-1: 5.6µM; ATXN2 expr inh: 14µM; mIDH1 inhibitor: inactive; TGFb SMAD3 inh: 5.6µM; ATXN viability: 16µM; LDHA block: inactive; TGFb CAGA inh: 2.9µM; HepG2 tox-2: 4.1µM; CCL64 TGFb inh: 1.8µM; COP TGFb inh: 6.5µM

Results for COc1ccc(/C=C/C(=O)c2ccc(NC3=NCCCS3)cc2)cc1OC ?
HepG2 tox-1: inactive; ATXN2 expr inh: inactive; mIDH1 inhibitor: inactive; TGFb SMAD3 inh: 13µM; ATXN viability: inactive; LDHA block: inactive; TGFb CAGA inh: 9.2µM; HepG2 tox-2: 16µM; CCL64 TGFb inh: 26µM; COP TGFb inh: inactive

Results for COc1ccc(/C=C/C(=O)c2ccc([N+](=O)[O-])o2)cc1OC ?
HepG2 tox-1: 11µM; ATXN2 expr inh: 8.9µM; mIDH1 inhibitor: inconclusive; TGFb SMAD3 inh: 2.5µM; ATXN viability: inconclusive; LDHA block: inactive; TGFb CAGA inh: 2.9µM; HepG2 tox-2: 4.6µM; CCL64 TGFb inh: 2.1µM; COP TGFb inh: inactive

What do the screens show for `CC1(Cc2ccc(F)cc2)C(=O)Nc2c(Cl)ccc(Cl)c21` (configuration not stated)?
HepG2 tox-1: inactive; ATXN2 expr inh: inactive; TGFb SMAD3 inh: inactive; ATXN viability: inactive; LDHA block: inactive

Results for CCCOc1ccccc1N/C(=N/c1nc(C)cc(C)n1)NC(=O)COc1ccc(OC)cc1 ?
HepG2 tox-1: inactive; ATXN2 expr inh: inactive; mIDH1 inhibitor: inactive; TGFb SMAD3 inh: 10µM; ATXN viability: inactive; LDHA block: inactive; TGFb CAGA inh: 13µM; HepG2 tox-2: inactive; CCL64 TGFb inh: inconclusive; COP TGFb inh: inactive

Results for Nc1ncnc2c1ncn2C1C=C(CO)C(O)C1O (configuration not stated) ?
HepG2 tox-1: 10µM; ATXN2 expr inh: inconclusive; mIDH1 inhibitor: inactive; TGFb SMAD3 inh: 8.9µM; ATXN viability: inconclusive; LDHA block: inactive; TGFb CAGA inh: inconclusive; HepG2 tox-2: 0.13µM; CCL64 TGFb inh: inconclusive; COP TGFb inh: inactive

What do the screens show for `COc1ccccc1OCCn1c(NC(=O)c2cccs2)nc2ccccc21`?
LDHA block: inactive

What do the screens show for `Cc1ccc(SC(C)C(=O)NCc2ccncc2)cc1` (configuration not stated)?
HepG2 tox-1: inactive; ATXN2 expr inh: inactive; mIDH1 inhibitor: inactive; TGFb SMAD3 inh: inconclusive; ATXN viability: inactive; LDHA block: inactive; TGFb CAGA inh: inconclusive; HepG2 tox-2: inactive; CCL64 TGFb inh: inactive; COP TGFb inh: inactive

What do the screens show for `COc1cc(OC)c2c(-c3cccc(-c4ccc(O)cc4)c3)cc(=O)oc2c1`?
HepG2 tox-1: inactive; ATXN2 expr inh: inconclusive; mIDH1 inhibitor: inactive; TGFb SMAD3 inh: inconclusive; ATXN viability: inactive; LDHA block: inactive

Bioassay records deposited in PubChem by National Center for Advancing Translational Sciences (NCATS).
